# PubChem BioAssay
# The source made the active and inactive calls.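 How the source made its calls, unless noted: active means fluorescence slope after compound addition differing from the mean of all screened samples at 99.7% confidence, in either direction; inactive means the rest.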
# Tests used:
# [1] = inhibitors of TNFa-induced NFkB p65 translocation, primary screen, imaging, HUVEC, MLSMR starter and 10KST1 sets (AID 438;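 active means inhibition above 20% together with a positive visual image hit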;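 further: compound added about 3h40 before a 20 min TNFalpha stimulation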;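 on inhibition: signal is the nuclear over cytoplasmic p65 intensity ratio per well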); details: HUVEC TNFa-induced p65 nuclear translocation; cell count: measured here: nuclei count (cytotoxicity indicator), at 2.08 µM; inhibition: at 2 µM, stronger effect = higher value, 0% TNFa-plus-vehicle, 100% no-TNFa wells
# [2] = inhibitors of mutant huntingtin aggregation, primary screen, imaging, exon1htt(103Q)mCFP cells, high-content imaging (AID 483;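 active means visual image review flags a hit and inhibition of aggregation exceeds 20%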;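 further: compound exposure lasted 3 days before fixation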;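 on nuclei count: percent of the per-plate median nuclei count of sample wells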); details: exon1htt(103Q)mCFP cell line, aggregate imaging, at 2 µM; inhibition of aggregation: stronger effect = higher value; nuclei count: measured here: cell count, toxicity
# [3] = inhibitors of E-selectin induction by TNFa, primary screen, imaging, HUVEC, immunofluorescence, MLSMR starter and 10KST1 sets (AID 487;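 active means visually confirmed hit in the image check and inhibition above 20%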;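 on inhibition: signal is fraction of cell area covered by stained E-selectin grains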;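 on nuclei count: 100% = median nuclei count of all wells on the same plate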); details: HUVEC TNFalpha-induced E-selectin immunofluorescence imaging, at 2 µM; inhibition: stronger effect = higher value; nuclei count: measured here: cell number, toxicity
# [4] = molecular target: Voltage-gated potassium channel subunit beta-2 (Rattus norvegicus) (UniProt P62483); experiment: KvBeta enzyme negative modulators, primary screen, biochemical, NADPH fluorescence (AID 622;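 active means fluorescence slope higher than the sample average by over 3 SD, cut at about -0.22 in these data, passing the limit was not always enough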;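 further: slope of raw intensity against log time taken from 70 to 1610 s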); details: recombinant KvBeta, 4-cyanobenzaldehyde reduction, at 10 µM, stronger effect = higher value
# [5] = molecular target: Voltage-gated potassium channel subunit beta-2 (Rattus norvegicus) (UniProt P62483); experiment: KvBeta positive modulators, primary screen, biochemical, NADPH fluorescence (AID 623;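 active means NADPH fluorescence slope more negative than the mean of all samples by about 3 SD, 99.7% confidence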;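 further: fluorescence intensity change per second fitted from 20 to 320 s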); details: Recombinant KvBeta, NADPH fluorescence decrease slope, 10 min; at 10 µM; stronger effect = lower value
# [6] = molecular target: Alpha-2C adrenergic receptor (Homo sapiens) (UniProt P18825); experiment: modulators of alpha2C/GIRK thallium flux, primary screen, cell-based, HEK293 alpha2C/GIRK1/2 (AID 624); details: thallium flux BTC fluorescence, at 10 µM, actives lie on both sides;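 further: slope of fluorescence ratio to pre-addition baseline per second over 15 to 24 s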
# [7] = inhibitors of Sendai virus-induced IRF3 signaling, primary screen, TLR/RLR signaling modifier project, cell-based, Sendai virus stimulus, luciferase, 10K MLSCN set (AID 602276;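 active means inhibition at or above 50% at 10 µM; inactive means inhibition below 50%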;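 further: firefly luciferase from ISG56 promoter only with Renilla not read in this screen; 0% = Sendai virus plus DMSO and 100% = medium plus DMSO without virus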); details: HEK293 RL24 IRF3 luciferase reporter, at 10 µM, stronger effect = higher value
# [8] = inhibitors of poly I:C-induced TLR3 signaling, primary screen, cell-based, poly I:C stimulus, luciferase, 10K MLSCN set (AID 602277;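 active means inhibition of the reporter signal at or above 50%; inactive means inhibition below 50%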); details: HEK293-TLR3 RL24 IRF3 luciferase reporter, at 10 µM, stronger effect = higher value
# Voltage-gated potassium channel subunit beta-2 (Rattus norvegicus), sequence (P62483 whole entry, looked up): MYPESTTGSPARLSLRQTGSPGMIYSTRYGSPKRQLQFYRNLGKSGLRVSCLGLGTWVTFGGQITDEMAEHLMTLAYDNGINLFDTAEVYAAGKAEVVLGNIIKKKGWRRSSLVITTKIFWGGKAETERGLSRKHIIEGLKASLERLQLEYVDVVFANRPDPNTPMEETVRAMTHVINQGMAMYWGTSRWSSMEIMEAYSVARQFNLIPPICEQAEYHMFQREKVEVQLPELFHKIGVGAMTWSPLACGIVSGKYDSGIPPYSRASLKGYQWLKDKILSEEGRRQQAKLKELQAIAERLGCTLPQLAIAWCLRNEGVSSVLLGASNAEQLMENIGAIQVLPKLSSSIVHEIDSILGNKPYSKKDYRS
# Alpha-2C adrenergic receptor (Homo sapiens), sequence (P18825 whole entry, looked up): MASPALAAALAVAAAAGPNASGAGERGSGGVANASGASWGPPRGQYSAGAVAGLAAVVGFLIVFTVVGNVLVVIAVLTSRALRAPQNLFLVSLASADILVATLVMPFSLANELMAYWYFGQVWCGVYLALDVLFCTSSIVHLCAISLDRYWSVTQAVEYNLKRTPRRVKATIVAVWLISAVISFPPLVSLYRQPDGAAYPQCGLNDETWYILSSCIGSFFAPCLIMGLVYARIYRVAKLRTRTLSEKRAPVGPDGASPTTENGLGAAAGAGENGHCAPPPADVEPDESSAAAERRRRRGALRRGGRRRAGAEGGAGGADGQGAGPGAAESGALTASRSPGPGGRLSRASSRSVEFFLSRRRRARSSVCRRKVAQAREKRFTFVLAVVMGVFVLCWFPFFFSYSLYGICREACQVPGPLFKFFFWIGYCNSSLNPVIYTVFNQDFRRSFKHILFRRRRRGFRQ
SMILES,cell count [1],inhibition [1],inhibition of aggregation [2],nuclei count [2],inhibition [3],nuclei count [3],fluorescence slope [4],NADPH fluorescence slope [5],slope [6],inhibition [7],inhibition [8]
O=C(CSc1nc2c(c(=O)n1-c1ccc(F)cc1)SCC2)NCC1CCCO1 (stereo not drawn),256,9.8% (inactive),16.7% (inactive),94.5%,-8.7% (inactive),78.2%,-0.462 (inactive),-5.5e-05 (inactive),0.00463 (inactive),17.7% (inactive),19.7% (inactive)
C=CCn1c(SC(C)C(=O)NC2(C#N)CCCCC2)nnc1-c1ccc(OC)cc1 (stereo not drawn),612,9.9% (inactive),6.2% (inactive),95%,-154% (inactive),94%,-0.594 (inactive),-3.3e-05 (inactive),0.00361 (inactive),22.5% (inactive),21.6% (inactive)
O=C(C1CCCN(S(=O)(=O)c2cccnc2)C1)N1CCn2c1nc1ccccc12 (stereo not drawn),639,-11.6% (inactive),-20.6% (inactive),112%,-57.5% (inactive),107%,-0.595 (inactive),-2.6e-05 (inactive),0.00573 (inactive),-7.64% (inactive),-1.49% (inactive)
CC1=C(C)[N+](=O)C2CCCCC2N1[O-] (stereo not drawn),705,3.9% (inactive),13.8% (inactive),104%,58% (inactive),86.5%,-0.368 (inactive),-0.000147 (inactive),0.00784 (inactive),-0.132% (inactive),16.1% (inactive)
CC1(C)CC(=O)c2cnc(NC(=O)CCc3ccccc3)nc2C1,608,-15.9% (inactive),-15.3% (inactive),112%,-24.7% (inactive),119%,-0.365 (inactive),9.1e-06 (inactive),0.00293 (inactive),14.3% (inactive),33% (inactive)
COc1ccccc1C(=O)Nc1ccc(S(=O)(=O)N2CCCC2)cc1,676,2.2% (inactive),7.3% (inactive),114%,-22.4% (inactive),108%,-0.584 (inactive),-2.5e-05 (inactive),0.0037 (inactive),8.65% (inactive),-0.301% (inactive)
CC(=O)c1ccc(-n2nnnc2SCC(=O)N2CCc3ccccc3C2)cc1,434,-12.9% (inactive),12.1% (inactive),104%,0% (inactive),93.6%,-0.51 (inactive),2.1e-05 (inactive),0.0053 (inactive),2.55% (inactive),5.8% (inactive)
COCCn1c(-c2ccco2)nc2nc3ccccc3nc21,237,1.6% (inactive),23.4% (inactive),69.1%,-4.2% (inactive),98.9%,-0.255 (inactive),-2.3e-05 (inactive),0.00377 (inactive),-0.433% (inactive),-3.38% (inactive)
